The values below come from PubChem BioAssay (NCATS).

A short description of assay [1]: qHTS for differential inhibitors of proliferation of Plasmodium falciparum line Dd2 (AID 1882). Also: series mostly up to about 29 µM; nearly all actives have a fitted effect of over 65% in size. The settings on record: Potency: Plasmodium falciparum Dd2 proliferation inhibition. A digest of the protocol:
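Dd2-infected erythrocytes (0.3% parasitemia, 2.5% hematocrit final) incubated with compound 72 h at 37 C, 5% CO2; lysed with saponin/Triton buffer containing SYBR Green I, incubated overnight in the dark, then read by fluorescence (485/535 nm). Normalized to 0.29 uM artemisinin and DMSO.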
In general terms: In qHTS, concentration-response curves come from the screen itself.

A short description of assay [2]: qHTS for differential inhibitors of proliferation of Plasmodium falciparum line HB3 (AID 1886).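 Also: parasites grown with compound for 72 h before SYBR Green readout.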 Conditions: Potency: Plasmodium falciparum HB3 proliferation inhibition.
For assay [3], the target named is Ferritin light chain (Equus caballus) (UniProt P02791). Nature of the assay: qHTS Validation Assay for Identification of Novel General Anesthetics (AID 2323). Also: series mostly up to about 77 µM. A digest of the protocol: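 Horse-spleen apoferritin (10 uM) in PBS with 50% saturated 1-aminoanthracene; compounds pin-transferred, 10 min at room temperature. Fluorescence read at 380/535 nm, normalized to free 1-AMA and 1-AMA/apoferritin values; four-parameter Hill fit.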
Sequence of Ferritin light chain (Equus caballus) (P02791 2-175 limits assumed): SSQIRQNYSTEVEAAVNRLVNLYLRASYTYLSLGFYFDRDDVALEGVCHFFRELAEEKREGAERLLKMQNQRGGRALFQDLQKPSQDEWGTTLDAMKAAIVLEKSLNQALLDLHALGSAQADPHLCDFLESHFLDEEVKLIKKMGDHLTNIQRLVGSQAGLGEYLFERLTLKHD

In assay [4] the target is ATP-dependent DNA helicase Q1 (Homo sapiens) (UniProt P46063). Nature of the assay: qHTS Validation Assay for Inhibitors of RecQ-Like Dna Helicase 1 (RECQ1) (AID 2353). A digest of the protocol: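 50 nM RECQ1T1 preincubated 15 min with compound in Tris pH 8.0 buffer with MgCl2, DTT, Tween-20 and 2.5 ug/ml poly(dI-dC); started with 200 nM TAMRA/BHQ-2 forked duplex and 2 mM ATP. Unwinding read as fluorescence (525/598 nm), two reads 2 h apart.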
Sequence of ATP-dependent DNA helicase Q1 (Homo sapiens) (P46063 whole entry, looked up): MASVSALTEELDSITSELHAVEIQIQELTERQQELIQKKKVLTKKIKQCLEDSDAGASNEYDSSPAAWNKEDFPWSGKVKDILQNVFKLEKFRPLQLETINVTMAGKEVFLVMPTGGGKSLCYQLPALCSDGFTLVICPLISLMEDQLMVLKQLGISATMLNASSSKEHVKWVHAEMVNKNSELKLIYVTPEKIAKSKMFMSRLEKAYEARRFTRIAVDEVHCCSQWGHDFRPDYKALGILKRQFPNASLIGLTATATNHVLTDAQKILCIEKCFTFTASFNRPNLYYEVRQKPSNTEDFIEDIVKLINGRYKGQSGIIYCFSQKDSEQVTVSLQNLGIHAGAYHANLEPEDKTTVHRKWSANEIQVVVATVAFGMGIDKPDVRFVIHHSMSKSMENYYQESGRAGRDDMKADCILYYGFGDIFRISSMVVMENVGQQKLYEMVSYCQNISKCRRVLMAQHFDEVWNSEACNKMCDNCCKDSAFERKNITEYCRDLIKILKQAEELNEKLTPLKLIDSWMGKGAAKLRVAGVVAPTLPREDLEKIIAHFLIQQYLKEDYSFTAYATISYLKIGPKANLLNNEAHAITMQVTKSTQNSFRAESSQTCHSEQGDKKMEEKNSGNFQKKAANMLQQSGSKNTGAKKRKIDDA

The nature of assay [5]: High Content Imaging Cell-Based qHTS for Inhibitors of the mTORC1 Signaling Pathway in MEF Cells (AID 2667).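 Also: Tsc2-/- p53-/- MEFs stably re-expressing wild-type Tsc2 exposed 24 h; series mostly up to about 38 µM.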 A digest of the protocol:
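WT MEFs (Tsc2-/-, p53-/- re-expressing Tsc2), in DMEM + 10% FBS, were treated with compound for 24 h at 37 C. Cells were then fixed and stained for phospho-rpS6 Ser235/236 with propidium iodide as cell count. Values are % positive cells, with thresholds set against rapamycin-treated cells.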

Assay [6] in a line: Cytometry Cell-Based qHTS for Inhibitors of the mTORC1 Signaling Pathway in MEF cells (AID 2668).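 Also: Tsc2-/- p53-/- mouse embryonic fibroblasts stably re-expressing wild-type Tsc2; percent cells positive for phospho-rpS6 Ser235/236 relative to propidium iodide stain; series mostly up to about 38 µM.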 A digest of the protocol: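 MEFs (Tsc2-/-, p53-/- stably expressing WT Tsc2) treated 24 h at 37 degree Celsius, fixed, stained with Alexa-488 anti-phospho-rpS6 Ser235/236 and propidium iodide; Acumen laser scanning. Reported as % positive cells, phospho-S6 normalized to PI.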
A short description of assay [7]: Validation screen for small molecules that induce DNA re-replication in MCF 10A normal breast cells (AID 463097). Also: nearly all actives have a fitted effect of over 60% in size. Also: potency is read from the fitted curve at half-maximal effect. An outline of the steps: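 MCF 10A cells exposed to compound 48 hr at 37 C, 5% CO2, then Hoechst-stained 40 min. Laser-scanning imaging of nuclear DNA content (405 nm ex, 500-530 nm em); re-replication scored as rise in nuclei with elevated fluorescence intensity.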

Assay [8] deals with Ubiquitin carboxyl-terminal hydrolase 2 (Homo sapiens) (UniProt O75604). Description: qHTS Validation Assay for Inhibitors of Ubiquitin-specific Protease USP2a Using CHOP2 as the Reporter (AID 463106). Also: potency is read from the fitted curve at half-maximal effect. A digest of the protocol:
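USP2 core (10 nM final) was preincubated with compound 30 min at RT in pH 8.0 Tris/CaCl2/beta-ME/CHAPS buffer. Ub-CHOP2 and reporter substrate (25 nM final each) were then added, with fluorescence (Ex 485/Em 531) read after 60 min. Data were normalized to NEM full inhibition and fitted to concentration-response curves.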

Assay [9] deals with DNA polymerase III PolC-type (Bacillus subtilis (strain 168)) (UniProt P13267). Description: qHTS Validation Assay for the Inhibitors of DNA Replication in Gram-Positive Bacteria (AID 485295). Also: potency is read from the fitted curve at half-maximal effect. An outline of the steps: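 Reconstituted B. subtilis Pol III holoenzyme (PolC, beta clamp, SSB, primase) preincubated with compound, then M13Gori single-stranded circular template with dNTPs/NTPs added; room temperature reaction. Stopped with EDTA/PicoGreen; dsDNA fluorescence read, EDTA as full-inhibition control.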
Sequence of DNA polymerase III PolC-type (Bacillus subtilis (strain 168)) (P13267 whole entry, looked up): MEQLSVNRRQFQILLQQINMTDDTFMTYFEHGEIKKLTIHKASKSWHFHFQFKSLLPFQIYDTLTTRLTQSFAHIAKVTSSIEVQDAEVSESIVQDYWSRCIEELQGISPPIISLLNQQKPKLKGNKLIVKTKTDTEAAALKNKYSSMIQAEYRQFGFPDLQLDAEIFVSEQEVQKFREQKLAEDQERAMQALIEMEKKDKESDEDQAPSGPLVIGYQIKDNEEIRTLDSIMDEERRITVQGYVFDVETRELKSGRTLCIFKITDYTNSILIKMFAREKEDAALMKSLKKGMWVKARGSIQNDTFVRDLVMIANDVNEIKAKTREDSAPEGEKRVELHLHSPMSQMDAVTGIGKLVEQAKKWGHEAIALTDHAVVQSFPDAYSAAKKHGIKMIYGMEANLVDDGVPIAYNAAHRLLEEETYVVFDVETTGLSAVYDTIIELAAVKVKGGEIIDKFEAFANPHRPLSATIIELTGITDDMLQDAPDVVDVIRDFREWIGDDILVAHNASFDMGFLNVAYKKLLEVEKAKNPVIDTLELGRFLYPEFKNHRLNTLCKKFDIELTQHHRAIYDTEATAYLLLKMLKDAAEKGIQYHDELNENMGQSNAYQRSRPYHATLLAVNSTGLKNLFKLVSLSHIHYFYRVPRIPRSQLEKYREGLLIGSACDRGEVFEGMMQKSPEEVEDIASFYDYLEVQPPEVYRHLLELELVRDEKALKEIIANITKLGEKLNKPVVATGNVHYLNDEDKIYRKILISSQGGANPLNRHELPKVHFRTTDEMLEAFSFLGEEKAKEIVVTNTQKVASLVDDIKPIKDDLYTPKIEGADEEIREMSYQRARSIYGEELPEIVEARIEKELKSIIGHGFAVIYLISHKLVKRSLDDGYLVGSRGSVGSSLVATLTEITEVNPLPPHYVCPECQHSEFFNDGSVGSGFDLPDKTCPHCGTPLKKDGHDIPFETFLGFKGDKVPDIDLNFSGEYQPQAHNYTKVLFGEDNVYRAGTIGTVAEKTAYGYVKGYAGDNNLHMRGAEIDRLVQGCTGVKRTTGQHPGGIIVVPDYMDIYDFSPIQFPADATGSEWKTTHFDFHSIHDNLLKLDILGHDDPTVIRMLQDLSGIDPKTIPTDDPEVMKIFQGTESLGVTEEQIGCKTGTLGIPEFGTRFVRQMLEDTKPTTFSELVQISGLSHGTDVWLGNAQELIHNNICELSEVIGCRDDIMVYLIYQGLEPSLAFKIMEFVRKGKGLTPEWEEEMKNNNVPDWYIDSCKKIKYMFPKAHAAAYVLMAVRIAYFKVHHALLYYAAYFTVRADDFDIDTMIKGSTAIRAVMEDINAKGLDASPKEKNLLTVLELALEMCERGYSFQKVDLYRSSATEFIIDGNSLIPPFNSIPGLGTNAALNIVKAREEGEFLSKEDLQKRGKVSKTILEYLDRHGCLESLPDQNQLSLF

Assay [10] in a line: qHTS Validation Assay to Find Inhibitors of Chronic Active B-Cell Receptor Signaling (AID 485345; active = well fitted curve in the direction sought with a large enough effect in the main read-out, with a control signal flat, not every such curve was filed as active). A digest of the protocol: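 TMD8 ABC-DLBCL cells stably carrying doxycycline-inducible IkappaBalpha–green luciferase fusion plus unfused red luciferase; compounds 46 uM to 3 nM, 4 h at 37C with doxycycline. Corrected green/red luminescence ratio normalized to 10 uM MG-132 and basal cell wells; curves fitted.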

For assay [11], the target named is Beta-2 adrenergic receptor (Homo sapiens) (UniProt P07550). Description: qHTS validation assay of beta-arrestin-biased ligands of beta2-adrenergic receptor (AID 485366). An outline of the steps: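 Arrestin-recruitment (Tango) reporter: ligand-bound beta2-AR recruits beta-arrestin, releasing tTA, which upregulates luciferase. Titrations of up to 46 microM incubated 18 hr at 37 degrees C before luminescent readout.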
Sequence of Beta-2 adrenergic receptor (Homo sapiens) (P07550 whole entry, looked up): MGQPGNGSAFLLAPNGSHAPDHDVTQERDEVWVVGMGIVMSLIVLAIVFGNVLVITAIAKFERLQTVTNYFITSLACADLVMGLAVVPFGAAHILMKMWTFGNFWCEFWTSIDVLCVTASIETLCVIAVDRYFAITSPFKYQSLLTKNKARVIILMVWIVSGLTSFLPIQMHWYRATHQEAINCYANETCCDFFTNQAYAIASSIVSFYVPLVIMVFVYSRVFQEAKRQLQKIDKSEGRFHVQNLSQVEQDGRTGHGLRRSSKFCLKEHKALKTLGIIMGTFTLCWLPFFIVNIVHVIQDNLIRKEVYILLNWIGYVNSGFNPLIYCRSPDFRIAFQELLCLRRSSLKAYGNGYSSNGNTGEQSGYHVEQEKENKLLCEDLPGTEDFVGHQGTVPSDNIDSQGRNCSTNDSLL

Assay [12] is described as follows: Cytometric Cell-Based qHTS for Inhibitors of the mTORC1 Signaling Pathway in MEF (Tsc2-/-, p53-/-) Cells (AID 2660).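 Also: percent of cells above a phospho-rpS6 to PI ratio cutoff in each well; series mostly up to about 38 µM.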 An outline of the steps:
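Immunofluorescence qHTS of rpS6 Ser235/236 phosphorylation: MEFs (Tsc2-/-, p53-/-) treated 24 h, 37 C, in DMEM + 10% FBS. Alexa-488 signal normalized to PI count, referenced to rapamycin (7.5 nM) and DMSO; PI cell number recorded for viability.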

Assay [13] in a line: High Content Imaging Cell-Based qHTS for Inhibitors of the mTORC1 Signaling Pathway in MEF (Tsc2-/-, p53-/-) Cells (AID 2666).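 Also: percent of cells scored positive for phospho-rpS6 Ser235/236 immunostaining by imaging.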 A digest of the protocol:
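Phospho-rpS6 (Ser235/236) immunofluorescence, normalized and scored as % positive cells using rapamycin and DMSO controls, was read in empty-vector Tsc2-/-, p53-/- MEFs after 24 h compound exposure at 37 C; propidium iodide counted cells.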

In assay [14] the target is Tumor susceptibility gene 101 protein (Homo sapiens) (UniProt Q99816). Nature of the assay: qHTS Validation Assay for Iinhibitors of HIV-1 Budding by Blocking the Interaction of PTAP/TSG101 (AID 485342; calls by dose curve). A digest of the protocol: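 Tsg101 binding domain (10 uM) with FITC-labeled PTAP peptide (50 nM) in HEPES pH 7.5 buffer, 20 min at r.t. with compounds. Binding measured by fluorescence polarization.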
Sequence of Tumor susceptibility gene 101 protein (Homo sapiens) (Q99816 whole entry, looked up, the tested form may be a part): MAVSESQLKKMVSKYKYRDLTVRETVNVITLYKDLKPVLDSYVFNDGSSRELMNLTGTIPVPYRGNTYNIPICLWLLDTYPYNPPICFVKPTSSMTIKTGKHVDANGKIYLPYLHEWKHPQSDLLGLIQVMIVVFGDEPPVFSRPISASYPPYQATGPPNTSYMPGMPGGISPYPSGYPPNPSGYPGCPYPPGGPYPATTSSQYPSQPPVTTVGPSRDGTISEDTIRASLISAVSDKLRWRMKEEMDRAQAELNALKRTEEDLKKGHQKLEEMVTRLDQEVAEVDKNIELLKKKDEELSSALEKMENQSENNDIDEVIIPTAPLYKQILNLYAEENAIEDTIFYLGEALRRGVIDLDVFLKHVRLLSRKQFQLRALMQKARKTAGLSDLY

In assay [15] the target is RecQ-like DNA helicase BLM (Homo sapiens) (UniProt P54132). Nature of the assay: qHTS Validation Assay for Inhibitors of Bloom's syndrome helicase (BLM) (AID 2364). Also: potency is read from the fitted curve at half-maximal effect. An outline of the steps: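 50 nM BLM preincubated 15 min at room temperature with compound in pH 8.0 Tris buffer containing 2.5 ug/ml poly(dI-dC); started with 200 nM TAMRA/BHQ-2 forked duplex and 2 mM ATP (final). Unwinding read as TAMRA fluorescence increase, two reads 2 h apart.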

Structures are written as SMILES. Results filed as inconclusive are left out. Activity calls are given as the source filed them. Unless noted, calls follow the shape of the dose curve; as a rule, active = well fitted curve in the direction sought with a large enough effect; inconclusive = small, poorly fitted or top-dose-only effect, or another doubt; inactive = no such curve, though single readings can be large; an effect the other way counts as inactive or inconclusive.

Sequence of Ubiquitin carboxyl-terminal hydrolase 2 (Homo sapiens) (O75604 whole entry, looked up): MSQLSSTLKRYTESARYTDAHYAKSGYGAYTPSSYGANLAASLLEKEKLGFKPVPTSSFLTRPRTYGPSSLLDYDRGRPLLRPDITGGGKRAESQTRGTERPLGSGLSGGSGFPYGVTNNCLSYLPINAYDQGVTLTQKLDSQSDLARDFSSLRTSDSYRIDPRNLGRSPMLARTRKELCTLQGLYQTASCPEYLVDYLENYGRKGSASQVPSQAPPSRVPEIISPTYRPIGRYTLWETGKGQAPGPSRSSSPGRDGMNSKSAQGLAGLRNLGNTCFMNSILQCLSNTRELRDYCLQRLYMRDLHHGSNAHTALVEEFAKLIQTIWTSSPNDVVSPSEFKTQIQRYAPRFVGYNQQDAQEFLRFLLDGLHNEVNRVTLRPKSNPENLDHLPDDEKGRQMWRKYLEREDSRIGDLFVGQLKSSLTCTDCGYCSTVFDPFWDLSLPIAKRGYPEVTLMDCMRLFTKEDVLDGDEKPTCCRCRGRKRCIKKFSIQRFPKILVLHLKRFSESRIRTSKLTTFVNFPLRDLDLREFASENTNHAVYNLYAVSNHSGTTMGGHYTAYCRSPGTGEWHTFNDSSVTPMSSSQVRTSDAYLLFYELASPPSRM

Turning to `C[C@H](O)C(=O)C1=Nc2c(nc(N)[nH]c2=O)NC1`, the Potency result in [1], in [2], in assay [3], in assay [4], in [5] and in assay [6] was “inactive” each time. Besides, the Potency entry in assay [7], in assay [8] and in assay [9] was “inactive” in each case. The compound was classed as inactive in [10] and in assay [11].
`O=c1[nH]c2ccccc2c2ccccc12`: the Potency entry in assay [1], in assay [2], in assay [4], in assay [13], in [5] and in assay [7] was “inactive” each time. The Potency result in assay [8] and in [9] was “inactive” throughout. Moreover, the call in assay [12], in assay [14] and in assay [11] was inactive.
Take `O=C(O)/C(=C/c1c(C(=O)O)[nH]c2cc(Cl)cc(Cl)c12)c1ccccc1`: the Potency entry in assay [1], in assay [2], in [3], in assay [4], in assay [5] and in assay [6] was “inactive” each time. In addition, the Potency entry in assay [7], in assay [8] and in assay [9] was “inactive” each time. The call in assay [12], in assay [14] and in assay [11] was inactive.
Take `CCCc1c(-c2ccc(O)cc2)nn(-c2ccc(O)cc2)c1-c1ccc(O)cc1`: the Potency entry in assay [1], in assay [2], in assay [4], in assay [13], in assay [5] and in assay [6] was “inactive” throughout. Further, in [9], the Potency result was “inactive”. The result in assay [12] and in assay [11] was inactive.
In the case of `Cc1cc2c(cc1Cl)N(C(=O)Nc1ccnc3ccccc13)CC2`, the Potency result in [1], in assay [2], in assay [3], in [4], in [5] and in assay [6] was “inactive” throughout. Also, the Potency entry in assay [7], in [8] and in assay [9] was “inactive” throughout. The result in assay [12], in assay [14], in [10] and in assay [11] was inactive.
With `CCCn1c(=O)c2c(ncn2C)n(CCC)c1=O`, the Potency result in assay [1], in assay [2], in assay [4], in [13], in [5] and in [6] was “inactive” in each case. For the same compound, the Potency entry in assay [7], in assay [8] and in [9] was “inactive” each time. For the same compound, the compound was classed as inactive in assay [12], in [14], in assay [10] and in assay [11].
Turning to `O=C(O)C1CCNCC1`, the Potency entry in assay [1], in assay [3], in assay [4], in assay [13], in assay [5] and in assay [6] was “inactive” each time. Also, the Potency entry in assay [7], in assay [8] and in assay [9] was “inactive” each time. Besides, the call in assay [12], in assay [14], in assay [10] and in [11] was inactive.
On to `O=C(O)C1=CC(=C(c2ccc(O)c(C(=O)O)c2)c2ccc(O)c(C(=O)O)c2)C=CC1=O`, for which the Potency entry in assay [1], in [13] and in assay [6] was “inactive” in each case. Also, the Potency was 0.794 µM (active) in assay [15], 1.04 µM (active) in assay [8] and 3.36 µM (active) in [9]. Besides, the compound was classed as inactive in assay [12] and in assay [11].
As to `C/C(=C\c1ccc(C(=O)O)cc1)c1ccc2c(c1)C(C)(C)CCC2(C)C`, the Potency result in assay [1], in assay [2], in [3], in [13], in assay [5] and in assay [9] was “inactive” throughout. For the same compound, the outcome in assay [12] and in [11] was inactive. For the same compound, in assay [7], the Potency is 11.2 µM (active).
Turning to `CCCn1c(=O)c2[nH]c(-c3ccc(S(=O)(=O)O)cc3)nc2n(CCC)c1=O`, the Potency result in [1], in assay [13], in assay [5], in assay [6], in [7] and in assay [8] was “inactive” throughout. The Potency entry in assay [9] was “inactive”. In addition, the compound was called inactive in assay [12] and in assay [14].
Take `Nc1ccc2c3c(cccc13)C(=O)NC2=O`: the Potency entry in assay [1], in [2], in assay [3], in [13], in [5] and in assay [7] was “inactive” each time. In addition, the Potency result in assay [9] is “inactive”. For the same compound, the result in assay [12] was inactive.
